The values that follow come from PubChem BioAssay (NCI).

Test [1] is described as follows: NCI Yeast Anticancer Drug Screen. Data for the rad50 strain (AID 155).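 Note: 0% = growth of vehicle-only cultures of the same strain.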 To be noted: S. cerevisiae rad50 strain growth inhibition; at 50.0 µM; stronger effect = higher value. Summed up: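 DNA repair mutant yeast, compound exposure, growth read-out; inhibition is taken relative to vehicle.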
Test [2] is described as follows: NCI Yeast Anticancer Drug Screen. Data for the mec2-1 strain (AID 157). The settings on record: S. cerevisiae mec2-1 strain, at 50.0 µM, stronger effect = higher value. Summed up:
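Readout is yeast growth inhibition, normalised to vehicle-treated controls, in the mec2-1 strain exposed to compound.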

The nature of test [3]: NCI Yeast Anticancer Drug Screen. Data for the sgs1 mgt1 strain (AID 161).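 Note: 0% = growth of cultures given vehicle only.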 To be noted: S. cerevisiae sgs1 mgt1 strain, at 50.0 µM, stronger effect = higher value. The method in brief:
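Percent growth inhibition was derived by comparing compound-exposed mutant yeast with vehicle-exposed cultures. The strain carries alterations in DNA damage repair.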

A short description of test [4]: NCI Yeast Anticancer Drug Screen. Data for the cln2 rad14 strain (AID 165).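 Note: 0% = growth equal to vehicle treated cultures.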 To be noted: S. cerevisiae cln2 rad14 strain, at 50.0 µM, stronger effect = higher value. The method in brief:
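Relative to vehicle controls, growth inhibition of compound-treated cln2 rad14 yeast was recorded.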

Test [5] is described as follows: NCI Yeast Anticancer Drug Screen. Data for the bub3 strain (AID 167). The settings on record: S. cerevisiae bub3 mutant strain, at 50.0 µM, stronger effect = higher value. Summed up: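 In this screen, a yeast mutant lacking normal mitotic checkpoint function is challenged with compound. Relative growth versus vehicle gives the inhibition value.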
Test [6] is described as follows: NCI Yeast Anticancer Drug Screen. Data for the mlh1 rad18 strain (AID 175). The settings on record: S. cerevisiae mlh1 rad18 strain growth inhibition; at 50.0 µM; stronger effect = higher value. Summed up:
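Test agents were incubated with a yeast strain of defined genotype (DNA damage repair defect). Inhibition of growth was derived by comparison with vehicle-exposed cultures.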

Each structure is given as a SMILES string. This is part of a sample that, as a whole, favours compounds with a hit. Of some 79,000 tested, about 15% had one in any assay. Values without a mark were called inactive. Active and inactive are the calls of the source. Cut-off read from the data, not from the text of the source: active = growth inhibition above about 70%; inactive = the rest.

Take `BrC12CC3CC(CC(C3)C1)C2`: the growth inhibition in test [1] is 21.8%; in test [2] it was 13.1%; in test [3], 9.4%; in test [4], 11.1%; in test [5] it was 9.25%; in test [6] it was 12.8%.
On to `CCOC(=O)c1nc(N(C)C)oc(=O)c1C`, for which the growth inhibition in test [1] was 25.1%; in test [2] it was 33.1%; in test [3] it was 28.1%; in test [4], -0.7%; in test [5] it was 18.6%; in test [6], 13.6%.
On to `O=C(O)C(C(C(=O)O)P(=O)(O)O)P(=O)(O)O` (stereo unspecified), for which the growth inhibition in test [1] is -17.9%; in test [2] it was -30.8%; in test [3] it was -50.6%; in test [4] it was -38.8%; in test [5], -12.2%; in test [6], -62.3%.
Consider `Cc1csc(-n2nc(C)cc2C)n1`, for which the growth inhibition was -5.35% in test [1]; -23.1% in test [2]; -37.2% in test [3]; 6.75% in test [4]; -30.9% in test [5]; -6.05% in test [6].
In the case of `Cc1ccc(C)c(NC(=O)C(=O)C(C2C(C)CC(=O)C2CC(=O)O)[N+](=O)[O-])c1` (stereo unspecified), the growth inhibition in test [1] was 7.05%; in test [2] it was 10.9%; in test [3] it was -8.05%; in test [4], 10.8%; in test [5], 6.6%; in test [6] it was 1.7%.
As to `Cc1nc2ccccc2c(=O)n1-c1ccc(-c2nnc(Sc3nnc(-c4ccc(-n5c(C)nc6ccccc6c5=O)cc4)n3-c3ccccc3)n2-c2ccccc2)cc1`, the growth inhibition in test [1] was 16.6%; in test [2], -3.35%; in test [3], 8.2%; in test [4], -17.6%; in test [5] it was 11.3%; in test [6], 30.1%.
As to `CC(=O)N(C)c1ccc(NC(=O)/C=C/c2ccccc2)cc1`, the growth inhibition in test [1] was 0.15%; in test [2] it was 4.25%; in test [3], 15.7%; in test [4] it was -9.85%; in test [5], 28.1%; in test [6], 17.1%.
Consider `COC(=O)c1ncn(C(C(=O)OC)C(=O)OC)c1O`, for which the growth inhibition in test [1] is -5.6%; in test [2], -6.75%; in test [3] it was -4.75%; in test [4] it was -14.4%; in test [5] it was -5.1%; in test [6], -10.8%.
Take `CCn1c(=O)c2[nH]c(Br)nc2n(CC)c1=O`: the growth inhibition in test [1] was 1.95%; in test [2], -0.6%; in test [3], 5.95%; in test [4] it was -6.85%; in test [5], 0.3%; in test [6], -9.45%.
For `CC(C)c1ccc(O)c(C(C)(C)C)c1`, the growth inhibition in test [1] was -25.5%; in test [2], -29.8%; in test [3], -14.3%; in test [4], -13.9%; in test [5], -32.5%; in test [6], -14.6%.
As to `O=C1C(=O)N(c2ccc(Cl)cc2Cl)C(=O)C(=O)C1c1nc2ccccc2s1`, the growth inhibition was 43.1% in test [1]; 29.7% in test [2]; 4% in test [3]; 24.2% in test [4]; 25.6% in test [5]; 29% in test [6].
For `O=C(OCC1OC(OC(=O)c2ccccc2)C(O)C1OC(=O)c1ccccc1)c1ccccc1` (stereo unspecified), the growth inhibition was 45.2% in test [1]; 15.7% in test [2]; 19.3% in test [3]; 38.2% in test [4]; 35.7% in test [5]; 49.5% in test [6].
Take `CCCCCCCCCCCCCCCCCCCCc1ccccc1`: the growth inhibition is 25.9% in test [1]; 10.3% in test [2]; 1.2% in test [3]; 12.7% in test [4]; -14.2% in test [5]; 26.4% in test [6].
For the compound `CC(=O)N(C)Nc1ccccc1`, the growth inhibition is 2.45% in test [1]; -10.7% in test [2]; 17.9% in test [3]; -7.4% in test [4]; 19.7% in test [5]; -17.6% in test [6].
`CC1=CC(=O)C(O)C2(C)C(CCC3(C)OCCO3)C=C(O[Si](C)(C)C(C)(C)C)CC12` (stereo unspecified): the growth inhibition was 21.6% in test [1]; -2.5% in test [2]; 1.2% in test [3]; 18.4% in test [4]; 5.15% in test [5]; 7% in test [6].
For the compound `O=S1(=O)OCCOS(=O)(=O)C1S(=O)(=O)c1cccc2ccccc12`, the growth inhibition in test [1] is -19.2%; in test [2] it was -5.95%; in test [3], 12.8%; in test [4] it was -8.7%; in test [5] it was -2.95%; in test [6], 27%.
For `CN(C)c1ccc(/[N+]([O-])=C/C=C/C=[N+](/[O-])c2ccc(N(C)C)cc2)cc1`, the growth inhibition was -1.35% in test [1]; 3.8% in test [2]; 1.55% in test [3]; -28.6% in test [4]; 13.2% in test [5]; -14.6% in test [6].
As for `O=C(O)c1ccccc1C(=O)c1ccccn1`, the growth inhibition in test [1] is -4%; in test [2], -31.8%; in test [3], -5.9%; in test [4], 10.6%; in test [5] it was -17.2%; in test [6], -15.2%.
As to `C/C(=N/NC(=O)NN)c1cccc(O)c1`, the growth inhibition in test [1] was 3.1%; in test [2], -11.8%; in test [3] it was -16.6%; in test [4] it was 2.15%; in test [5] it was -4.5%; in test [6], -19.2%.
`O=c1/c(=C2\Cc3cccc4cccc2c34)c2cccc3cccc1c32`: the growth inhibition was -9.7% in test [1]; -10.8% in test [2]; 10.1% in test [3]; -1.45% in test [4]; 18.7% in test [5]; -15.2% in test [6].
In the case of `CSc1ccc(NC(=O)Nc2cc(Cl)c(Cl)cc2C)cc1`, the growth inhibition in test [1] is 4.7%; in test [2], 60.5%; in test [3], 46.8%; in test [4] it was -1.95%; in test [5], 35%; in test [6], 25.2%.
On to `CCOC(=O)c1cccc(Cl)c1C(=O)O`, for which the growth inhibition in test [1] is -7.75%; in test [2] it was -13.1%; in test [3] it was 0.25%; in test [4], -29.5%; in test [5] it was -4.05%; in test [6], -7.75%.
As for `O=C(N/N=C/c1ccccc1)c1c(F)c(F)c(F)c(F)c1F`, the growth inhibition in test [1] is -27.6%; in test [2], 9%; in test [3], -32.9%; in test [4], 12.2%; in test [5] it was 0.6%; in test [6], 0.6%.
Take `COC(=O)C1CC23CCCC12CC3` (stereo unspecified): the growth inhibition in test [1] is 21.6%; in test [2], -1.25%; in test [3], 2.3%; in test [4], -66.7%; in test [5], 8.05%; in test [6], -7.05%.
Take `Cc1cc(=O)oc2cc(OCCCOc3ccc4c(C)cc(=O)oc4c3)ccc12`: the growth inhibition in test [1] was 19.1%; in test [2], 5.45%; in test [3], -2.1%; in test [4] it was -4.1%; in test [5], -5.2%; in test [6], 13.3%.
Take `CCOc1c(OC)cc(-c2nnc(SCCN(CC)CC)o2)cc1OC`: the growth inhibition was 11.4% in test [1]; 0.35% in test [2]; 7.1% in test [3]; 16.7% in test [4]; 0.15% in test [5]; -7.05% in test [6].
In the case of `O=C/C=C/N=c1ccn(O)cc1`, the growth inhibition in test [1] is 8.65%; in test [2], 3.45%; in test [3], 3.05%; in test [4], -2.1%; in test [5], 4.25%; in test [6], 2.1%.
As to `CCOC(C)(C(=O)O)c1cccc2ccccc12` (stereo unspecified), the growth inhibition in test [1] is -20.4%; in test [2] it was -11%; in test [3], -7.95%; in test [4] it was 0.4%; in test [5], -8.8%; in test [6] it was 14.8%.
`COC(=O)C1c2ccoc2CC2C1C(O)C(O)C1C(C)(C)CCCC21C` (stereo unspecified): the growth inhibition in test [1] was 57.5%; in test [2], 88.6% (active); in test [3], 77.8% (active); in test [4] it was 72% (active); in test [5] it was 81.6% (active); in test [6] it was 92.5% (active).
As for `CCOC(=O)C/C(C)=N\NC(N)=O`, the growth inhibition in test [1] was 38.2%; in test [2], 42.5%; in test [3], 44.8%; in test [4], 18.2%; in test [5] it was 26.1%; in test [6], 42.8%.
For `CC(C)CCCC(C)C1CCC2C3CCC4CC(N5CCCCC5)CCC4(C)C3CCC12C` (stereo unspecified), the growth inhibition was 5.5% in test [1]; -9.6% in test [2]; -16.1% in test [3]; -20.8% in test [4]; 4.55% in test [5]; 17.1% in test [6].
On to `CC12CCC(C(Br)C1=O)C2(C)CBr` (stereo unspecified), for which the growth inhibition in test [1] is -9.8%; in test [2] it was 5.75%; in test [3] it was 20.4%; in test [4], 23.8%; in test [5], 9%; in test [6], -0.7%.
Turning to `Cc1ccc(S(=O)(=O)Nc2ccc([N+](=O)[O-])cc2[N+](=O)[O-])cc1`, the growth inhibition in test [1] was 17.5%; in test [2], 15.3%; in test [3], -1.65%; in test [4], 9.85%; in test [5] it was 1.15%; in test [6], 17.8%.
Regarding `CC1(C)S/C(=C\c2ccccc2)c2nc3ccccc3c(=O)n21`, the growth inhibition in test [1] was -6.8%; in test [2] it was -7.2%; in test [3], -16.1%; in test [4] it was 2.3%; in test [5] it was -0.4%; in test [6], -21.4%.
For the compound `CCCCC(C)NC=O` (stereo unspecified), the growth inhibition in test [1] was 31.4%; in test [2] it was 13%; in test [3], 3.9%; in test [4], 9%; in test [5], 14.4%; in test [6], 24.6%.
As for `COC1=NCc2ccccc2-c2ccccc21`, the growth inhibition in test [1] was -16.1%; in test [2], -21.2%; in test [3], -17.9%; in test [4], 8.55%; in test [5], 27.5%; in test [6] it was -28.9%.
